Bioassay records (PubChem)
Only some compounds are listed: those with a hit (about 1.2% of all), similar ones and a draw of the others.
PGK inhibitor: inhibitors of T. brucei phosphoglycerate kinase | PGK/GAPDH coupled, Kinase-Glo luminescence, 60 min | Potency, µM (series often up to 57.5 µM), without a hit: at the highest dose activity change, negative = inhibition, actives largely listed as inhibitors | 0.043% of 380,000 active | AID 602233; also: potency is read from the fitted curve at half-maximal effect; nearly all actives have a fitted effect of over 60% in size
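Luminescent ATP detection (Kinase-Glo Plus) follows a 60-minute room-temperature incubation, with wells lacking PGK as controls. Buffer: 100 mM TEA (pH 7.6), 5 mM MgCl2, 0.01% Tween-20. Coupling enzyme GAPDH (100 nM final) supplies unstable 1,3-BPG in-well.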
RGS12 GoLoco inh: RGS12 GoLoco-Gai1 interaction inhibition; Gai1:RGS12 GoLoco peptide FP, rhodamine, 10 min; Potency, µM (top dose mostly 61.6 µM), inactives show top-dose activity, negative = inhibition, most hits filed as inhibitors; 0.44% of 230,000 active; AID 880; active = well fitted inhibition curve with a large enough effect, not every such curve was filed as active; inactive = no such curve, though single readings can be large or run the other way; also: potency is read from the fitted curve at half-maximal effect; nearly all actives have a fitted effect of over 30% in size
Target sequence (P63096 whole entry, looked up): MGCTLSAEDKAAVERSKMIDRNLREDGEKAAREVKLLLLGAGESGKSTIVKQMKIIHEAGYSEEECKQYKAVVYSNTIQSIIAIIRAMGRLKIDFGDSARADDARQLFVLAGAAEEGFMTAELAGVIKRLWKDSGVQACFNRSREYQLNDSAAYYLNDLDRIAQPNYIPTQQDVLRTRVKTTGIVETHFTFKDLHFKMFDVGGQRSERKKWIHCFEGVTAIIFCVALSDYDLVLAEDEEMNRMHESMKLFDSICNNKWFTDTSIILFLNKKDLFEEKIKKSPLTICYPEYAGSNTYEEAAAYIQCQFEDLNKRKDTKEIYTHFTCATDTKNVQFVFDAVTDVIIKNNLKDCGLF
Pin1 inh: blocks the human prolyl isomerase Pin1. Pin1 FP peptide displacement, HiFluor488, 10 min. Potency, µM (titrated, usually from 115 µM), for the others: at the highest dose activity, negative = inhibition, most hits filed as inhibitors. 0.009% of 390,000 active. AID 504891; active = well fitted inhibition curve with a large enough effect in the polarisation, with a control signal flat, not every such curve was filed as active; inconclusive = small, poorly fitted or top-dose-only effect, or effect the other way, or a change in a side signal; inactive = no such curve, though single readings can be large or run the other way; the % refers to the polarisation; also: potency is read from the fitted curve at half-maximal effect
Target sequence (Q13526 whole entry, looked up): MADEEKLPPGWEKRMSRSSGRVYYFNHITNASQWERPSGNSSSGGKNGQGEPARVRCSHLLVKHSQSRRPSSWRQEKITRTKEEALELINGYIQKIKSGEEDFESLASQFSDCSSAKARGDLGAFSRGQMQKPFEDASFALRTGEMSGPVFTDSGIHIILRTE
PI5P4Ka inh: inhibitors of human PI5P4K alpha. PI5P4Kalpha enzyme, ADP-Glo luminescence, 60 min; active compounds read low. P48426. 1.2% of 330,000 active. max response, %; active = max response of -50% or lower; inconclusive = between -30% and -50%; inactive = -30% or higher; also: value at the top dose of about 77 µM
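Compounds were pin-transferred onto PI5P4Kalpha and substrate in HEPES pH 7.4 buffer with EGTA, CHAPS and 5% DMSO. ATP (5 microM final) started the reaction, which ran 60 minutes at room temperature before ADP-Glo detection.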
KAT2A inh: blocks human GCN5L2 histone acetyltransferase; Q92830; GCN5L2 HAT assay, ThioGlo1 CoA-SH fluorescence; AID 504327; 0.21% of 390,000 active; Potency, µM (top dose mostly 58.9 µM), for the others: at the highest dose activity change, negative = inhibition, usual class: inhibitors; also: potency is read from the fitted curve at half-maximal effect
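Preincubate 20nM GCN5L2 with compound 15 min, RT → add 50uM ThioGlo1 + 75uM H3(1-25) + 70uM acetyl-CoA → read fluorescence 0 and 20 min. Primary qHTS; fluorescent artifacts likely.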
PI4K2A block: inhibitors of human PI4K2A | purified PI4K2A, ADP-Glo luminescence, 1 h; active compounds read low | 0.13% of 420,000 active | Q9BTU6 | activity change, negative = inhibition, % at 76.9 µM | AID 1346378; in the data active = activity change below about -50%; inconclusive = mostly about -30% to -49%;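 also: -100% = wells without enzyme as full effect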
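ADP-Glo luminescence measured ADP generated by PI4K2A enzyme (4 ug/mL before mixing) with 1.2 mM PI substrate (pre-mix) and 300 microM ATP (pre-mix). Tris pH7.5 buffer with MgCl2, Triton X-100; 1 h reaction at ambient temperature.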
Active calls of the source: *; [ ] = another dose, or the depositor's remark. Unless noted, calls follow the shape of the dose curve; as a rule, active = well fitted curve in the direction sought with a large enough effect; inconclusive = small, poorly fitted or top-dose-only effect, or another doubt; inactive = no such curve, though single readings can be large; an effect the other way counts as inactive or inconclusive. Unless noted, % is scaled to controls: 0 for no effect and ±100 for the full control effect.

Screening Cc1cc(/C=C2\C(=O)NC(=O)N(c3ccccc3)C2=O)c(C)n1-c1ccc(C(=O)O)c(Cl)c1 returned PGK inhibitor inconclusive, Pin1 inh -8%, PI5P4Ka inh inconclusive, KAT2A inh -13% and PI4K2A block -18.
CN(C)c1ccc(C=C2C(=O)NC(=S)NC2=O)cc1[N+](=O)[O-] was read as PGK inhibitor -10%, RGS12 GoLoco inh -12%, Pin1 inh -14%, PI5P4Ka inh -75*, KAT2A inh -15% and PI4K2A block -8.
Screening COc1ccc(OC)c(N2C(=O)NC(=O)/C(=C\c3ccc([N+](=O)[O-])s3)C2=O)c1 returned PGK inhibitor -19%, RGS12 GoLoco inh 193%, PI5P4Ka inh -61*, KAT2A inh inconclusive and PI4K2A block -21.
O=C(COc1ccc2ccc(=O)oc2c1)N1CCC(C(=O)O)(c2ccccc2)CC1 was read as PGK inhibitor -4%, Pin1 inh -10%, PI5P4Ka inh -4, KAT2A inh 25µM* and PI4K2A block 4.
CCCCCCNC(=O)N[C@H](Cc1ccc(O)cc1)C(=O)NCCC[C@H]1CN2C(=NC[C@H]2CCC)N1CC1CCC1 was read as RGS12 GoLoco inh 14µM* and KAT2A inh inconclusive.
CC[N+](C)(CC)CCCCOc1ccc2c(c1)C(=O)c1cc(OCCCC[N+](C)(CC)CC)ccc1-2 was read as PGK inhibitor inactive, RGS12 GoLoco inh 11µM*, Pin1 inh inconclusive, PI5P4Ka inh -13, KAT2A inh inconclusive and PI4K2A block 0.
Screening O=C1NC(=O)N(c2ccccc2)C(=O)/C1=C\c1ccc([N+](=O)[O-])o1 returned RGS12 GoLoco inh 70% and KAT2A inh -7%.
For CN1C(=O)NC(=O)/C(=C\c2ccc([N+](=O)[O-])o2)C1=O the results were PGK inhibitor inconclusive, RGS12 GoLoco inh 24%, Pin1 inh inconclusive, PI5P4Ka inh -102*, KAT2A inh -2% and PI4K2A block -21.
Screening CC(=O)Nc1cc([As](=O)(O)O)ccc1O returned PGK inhibitor -8%, RGS12 GoLoco inh 12%, Pin1 inh -1%, PI5P4Ka inh 3, KAT2A inh 1% and PI4K2A block 5.
For COP(=O)(OC)c1nc(-c2cccc3ccccc23)oc1N1CCOCC1 the results were PGK inhibitor 4%, RGS12 GoLoco inh -5%, Pin1 inh 0%, PI5P4Ka inh -1, KAT2A inh 28µM* and PI4K2A block 4.
For O=P(N1CC1)(N1CC1)N1CCc2ccccc21 the results were PGK inhibitor 7%, Pin1 inh -3%, PI5P4Ka inh 0 and PI4K2A block -6.
Screening O=C1NC(=S)NC(=O)C1=Cc1ccc(OCc2ccccc2)cc1 returned PGK inhibitor -4%, Pin1 inh 7%, PI5P4Ka inh -82* and PI4K2A block -3.
For Cn1ncnc2c(=O)n(C)c(=O)nc1-2 the results were PGK inhibitor inconclusive, RGS12 GoLoco inh -14%, Pin1 inh inconclusive, PI5P4Ka inh 0, KAT2A inh -2% and PI4K2A block -52*.
Screening NS(=O)(=O)c1ccc(-c2ccc(C=C3C(=O)NC(=S)NC3=O)o2)cc1 returned KAT2A inh -9%.
C[n+]1ccc(-c2ccncc2)cc1 was read as PGK inhibitor 3%, RGS12 GoLoco inh 10µM*, Pin1 inh -3%, KAT2A inh -3% and PI4K2A block 5.
Screening O=C1NC(=O)N(Cc2ccccc2)C(=O)/C1=C\c1ccco1 returned PGK inhibitor inconclusive, RGS12 GoLoco inh 69%, Pin1 inh inconclusive, PI5P4Ka inh -86*, KAT2A inh inconclusive and PI4K2A block -22.
CC(C)[C@H](NC(=O)[C@H](CC(=O)O)NC(=O)[C@H](Cc1ccccc1)NC(=O)[C@@H](C)NC(=O)[C@@H](N)Cc1ccc(O)cc1)C(=O)N[C@H](C(=O)NCC(N)=O)C(C)C was read as KAT2A inh 49%.
Screening Cc1cc(/C=C2\C(=O)NC(=O)N(c3ccccc3F)C2=O)c(C)n1-c1cc(C(=O)O)cc(C(=O)O)c1 returned PGK inhibitor 11µM*, PI5P4Ka inh -78*, KAT2A inh -10% and PI4K2A block -25.
For C[C@H](N)[C@H](O)c1ccc(O)c(O)c1 the results were RGS12 GoLoco inh 1%[21.6 µM], KAT2A inh -12%[21.4 µM] and PI4K2A block -22.
Screening COc1ccc(CCNCc2ccc(Br)cc2)cc1OC returned PGK inhibitor inactive, Pin1 inh -8%, PI5P4Ka inh 0, KAT2A inh 2% and PI4K2A block -2.
CN(C)c1ccc(C=C2C(=O)NC(=O)NC2=O)cc1[N+](=O)[O-] was read as PGK inhibitor inactive, RGS12 GoLoco inh -12%, Pin1 inh 3%, PI5P4Ka inh inconclusive, KAT2A inh -13% and PI4K2A block -23.
Screening Cc1ccc(OC(=O)N(C)C[C@@H]2OCc3cnnn3CCCC(=O)N([C@H](C)CO)C[C@H]2C)cc1 returned PGK inhibitor -8%, PI5P4Ka inh 12 and PI4K2A block 1.
Screening CCNc1nc(Cl)nc(NCC)n1 returned RGS12 GoLoco inh 8%, KAT2A inh 28µM* and PI4K2A block 0.
Oc1cc[c]([Hg][Cl])cc1 was read as KAT2A inh 0.14µM*.
For O=C(Cn1nc(-c2ccc(Cl)cc2)ccc1=O)N1CCC2(CC1)OCCO2 the results were PGK inhibitor -10%, RGS12 GoLoco inh -3%, Pin1 inh -3%, PI5P4Ka inh -4, KAT2A inh -3% and PI4K2A block 3.
C[N+]1(C)C2CCC1CC(OC(=O)c1ccccc1)C2 (stereo not drawn) was read as PGK inhibitor inactive, RGS12 GoLoco inh 4µM*, Pin1 inh -1%, PI5P4Ka inh -3, KAT2A inh -8% and PI4K2A block 7.
For COC1=CC(=O)O[C@@H](/C=C/c2ccc3c(c2)OCO3)C1 the results were RGS12 GoLoco inh -19%.
CC(C)c1ccc(N2C(=O)NC(=O)/C(=C/C=C/c3ccco3)C2=O)cc1 was read as PGK inhibitor 7%, RGS12 GoLoco inh 126%, Pin1 inh inconclusive, PI5P4Ka inh -66*, KAT2A inh inconclusive and PI4K2A block -28.
